# Assay outcomes: PubChem, Broad Institute
# Casp6 inh: human caspase-6 inhibitors, primary screen, biochemical, VEID-R110 fluorescence, single point, set 2; P55212; purified caspase-6, Z-VEID-R110 cleavage fluorescence; inhibition, % at 12.5 µM; 350,000 compounds, 0.53% hits; AID 686996, 2013;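 active = mean inhibition across replicates at least about 35%, with every replicate also reaching that limit, limit read from the data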;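 also: 0% = median of neutral control wells and 100% = no fluorescence left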
# CFTR F508del cor: F508del CFTR correction, initial screen, CFBE line, single point | activity (quench increase), % at 7.58 µM | AID 720511, 2013 | 350,000 compounds, 0.36% hits | CFBE cells, YFP halide quenching; stimulated with forskolin plus potentiator P3; % fluorescence drop versus neutral controls;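 active = mean added fluorescence quench of at least 8% versus neutral control, with both replicates also reaching 8%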;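 also: cells transiently co-express mutant CFTR-F508del with the halide-sensitive YFP; corrector assay measuring rescue of mutant channel to the surface after 24 h compound exposure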
# PglD DTNB: C. jejuni PglD acetyltransferase inhibitors, primary screen, biochemical, DTNB colorimetric, single point | 360,000 compounds, 0.098% hits | inhibition, % at 12.5 µM | AID 602405, 2012 | purified PglD enzyme, DTNB colorimetric CoA detection | UDP-N-acetylbacillosamine N-acetyltransferase PglD (Campylobacter jejuni); in the data active = inhibition above about 16%, passing the limit was not always enough
# ALR H2O2 inh: inhibitors of human ALR sulfhydryl oxidase, primary screen, biochemical, H2O2 detection, HRP-luminol luminescence, single point; FAD-linked sulfhydryl oxidase ALR (Homo sapiens), P55789; purified ALR, DTT oxidation; inhibition, % (no concentration beside the values); 290,000 compounds, 3.8% hits;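 active = mean replicate inhibition above about 79%, with every replicate also reaching it, limit read from the data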
# NSD2 inh: NSD2 histone methyltransferase inhibitors, primary screen, biochemical, AlphaScreen, single concentration, set 2; NSD2 peptide methylation, 120 min; inhibition, % at 12.5 µM; 310,000 compounds, 0.54% hits; in the data active = inhibition above about 50%
# Target sequence (O96028 whole entry, looked up): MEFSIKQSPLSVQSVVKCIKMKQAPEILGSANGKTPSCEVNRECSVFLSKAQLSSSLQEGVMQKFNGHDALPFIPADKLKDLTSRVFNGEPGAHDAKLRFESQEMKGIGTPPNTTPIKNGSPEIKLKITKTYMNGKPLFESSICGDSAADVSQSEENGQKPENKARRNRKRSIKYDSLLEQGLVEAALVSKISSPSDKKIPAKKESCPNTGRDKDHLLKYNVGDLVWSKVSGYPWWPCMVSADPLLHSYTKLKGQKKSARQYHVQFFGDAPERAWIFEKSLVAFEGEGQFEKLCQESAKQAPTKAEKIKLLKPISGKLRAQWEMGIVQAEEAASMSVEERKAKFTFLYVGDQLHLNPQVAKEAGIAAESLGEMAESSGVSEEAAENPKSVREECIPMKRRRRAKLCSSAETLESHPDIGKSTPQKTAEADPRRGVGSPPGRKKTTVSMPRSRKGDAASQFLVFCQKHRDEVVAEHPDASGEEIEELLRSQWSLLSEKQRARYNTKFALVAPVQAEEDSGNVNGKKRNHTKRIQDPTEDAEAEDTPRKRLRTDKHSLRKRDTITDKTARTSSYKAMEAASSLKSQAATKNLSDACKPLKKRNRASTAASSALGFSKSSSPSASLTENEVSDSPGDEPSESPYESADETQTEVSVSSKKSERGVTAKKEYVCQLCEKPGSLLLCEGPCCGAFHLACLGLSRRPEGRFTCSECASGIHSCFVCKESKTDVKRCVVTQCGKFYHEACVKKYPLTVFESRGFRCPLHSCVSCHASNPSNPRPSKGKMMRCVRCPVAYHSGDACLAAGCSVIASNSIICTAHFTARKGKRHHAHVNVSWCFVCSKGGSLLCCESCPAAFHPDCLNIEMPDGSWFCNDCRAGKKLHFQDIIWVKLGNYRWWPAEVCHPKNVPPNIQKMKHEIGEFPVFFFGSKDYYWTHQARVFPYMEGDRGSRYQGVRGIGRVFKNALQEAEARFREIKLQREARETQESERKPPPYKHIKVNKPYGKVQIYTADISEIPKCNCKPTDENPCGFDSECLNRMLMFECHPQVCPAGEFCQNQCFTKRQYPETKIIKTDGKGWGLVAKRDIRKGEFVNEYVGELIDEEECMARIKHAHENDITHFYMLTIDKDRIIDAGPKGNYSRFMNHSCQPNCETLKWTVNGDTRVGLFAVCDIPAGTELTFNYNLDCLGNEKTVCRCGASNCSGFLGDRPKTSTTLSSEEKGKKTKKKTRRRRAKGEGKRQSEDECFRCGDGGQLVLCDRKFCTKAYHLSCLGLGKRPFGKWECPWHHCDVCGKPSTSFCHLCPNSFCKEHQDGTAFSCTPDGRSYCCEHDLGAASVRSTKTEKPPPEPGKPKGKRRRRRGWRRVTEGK
# Env fusion inh: inhibitors of HIV-1 Env-driven cell-cell fusion, primary screen, HeLa-JRFL effector, CEM21 target cells, luciferase; 360,000 compounds, 1.1% hits; AID 651610, 2012; inhibition, % at 12.3 µM;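 active = mean replicate inhibition score of at least 50 and every replicate individually at or above 50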;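 also: 0% = plate neutral controls and 100% = maraviroc near 300 nM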
# * hit, by the source's call; ? = inconclusive; nt = no result given; [ ] = another dose, or the depositor's remark. This is a sample that favours compounds with a hit; in the whole collection about 4.1% have one here.
SMILES,Casp6 inh,CFTR F508del cor,PglD DTNB,ALR H2O2 inh,NSD2 inh,Env fusion inh
Cc1nc2ccc(NC(=O)c3ccc(Cl)c(S(=O)(=O)N(C)c4ccccc4)c3)cc2s1,nt,nt,-1,-4,-3,74*
O=C(N[C@@H]1CC[C@H](CCNS(=O)(=O)c2ccc(Cl)cc2)O[C@@H]1CO)c1cccnc1,-8,1,1,nt,nt,-1[16.7 µM]
COc1ccc2c3c(n(C)c2c1)[C@@H](CO)N(Cc1ccccc1OC)CC31CCN(C)CC1,nt,-2,nt,nt,nt,nt
CCOC(=O)/C(C)=N/Nc1nc(-c2ccc(NC(C)=O)cc2)cs1,4,1,-1,99*,3,12
O=C(CSc1nc2ccccc2o1)Nc1nc2c(s1)CCCC2,2,-2,-4,nt,30,-21
COc1ccc(NC(=O)N(C)C[C@@H]2Oc3c(NC(=O)c4cc(C)nn4C)cccc3C(=O)N([C@H](C)CO)C[C@@H]2C)cc1,-1,2,-6,nt,nt,-3[16.7 µM]
COc1cc2c(cc1OC)CN(C(=O)[C@H]1[C@@H]3C(=O)O[C@@H](c4ccccc4)[C@@H](c4ccccc4)N3[C@@H](c3ccccc3OCCO)[C@]13C(=O)Nc1ccccc13)CC2,-1,0,-6,nt,nt,-97[16.7 µM]
COc1ccccc1NC(=O)Nc1nc(C(N)Cc2ccc(Cl)cc2)cs1 (stereo unspecified),4,2,10,nt,0,64*
CCn1c2ccccc2c2cc(NC(=O)CSc3nnc(-c4cccc(OC)c4)n3N)ccc21,nt,nt,0,3,1,135*
CC(C)NC(=O)N(C)C[C@H]1Oc2ccc(NC(=O)CCC(F)(F)F)cc2CC(=O)N([C@@H](C)CO)C[C@H]1C,1,1,2,nt,nt,nt
COc1cc(/C=C2\C(=O)NN(c3ccccc3)C2=O)ccc1OCC(N)=O,8,-4,nt,96*,-1,-21
COc1cc(C=C(c2nc3ccccc3s2)c2nc3ccccc3s2)cc(OC)c1O,nt,nt,nt,nt,5,-19
CNC[C@H]1OCCCC[C@@H](C)Oc2ccc(NC(=O)c3ccccc3)cc2C(=O)N([C@H](C)CO)C[C@@H]1C,-1,-1,-1,nt,nt,-14[16.7 µM]
O=C(NCc1ccc(F)cc1)[C@@H]1[C@@H](CO)[C@@H]2Cn3c(cccc3=O)[C@@H]2N1CCC(F)(F)F,0,nt,0,nt,nt,11[16.7 µM]
COc1ccc(NC2CCCN(C(=O)c3ccccc3C(F)(F)F)C2)cc1 (stereo unspecified),1,3,-1,99*,6,-9
Cc1noc(C)c1S(=O)(=O)Nc1ccc2c(c1)C(=O)N([C@@H](C)CO)C[C@@H](C)[C@@H](CN(C)C(=O)Cc1ccccc1)OCCCC[C@@H](C)O2,3,-1,0,nt,nt,-36[16.7 µM]
CO[C@H]1CN(C)C(=O)c2ccc(NC(=O)c3ccccc3)cc2OC[C@@H](C)N(C(=O)CN(C)C)C[C@@H]1C,-2,2,-1,nt,nt,14[16.7 µM]
O=C(NCCC1=CCCCC1)c1ccc(Cl)c(S(=O)(=O)N2CCOCC2)c1,nt,nt,0,-6,-2,43
CC(C)CC#Cc1ccc2c(c1)O[C@@H](CN(C)C(=O)C1CC1)[C@H](C)CN([C@H](C)CO)S2(=O)=O,nt,0,nt,nt,nt,22[16.7 µM]
COc1cc(CN(C)C(=O)C(=O)c2c[nH]c3ccccc23)ccc1O,2,1,1,nt,4,6
c1cncc(Nc2c3ccccc3nc3ccccc23)c1,1,0,-4,5,-1,23
Cc1cc(=O)[nH]c(N/N=C/c2ccccc2Cl)n1,2,0,-3,-16,-2,-9
O=C(O)CCSc1nnc(-c2ccc3c(c2)OCO3)o1,nt,nt,4,-2,-1,69*
Cc1ccccc1-c1nc(CS(=O)CC(=O)NC2CCCCC2)c(C)o1 (stereo unspecified),1,-1,2,99*,22,8
CC1CCCN(C(=O)c2ccc(S(=O)(=O)N3CCC(c4nc5ccccc5s4)CC3)cc2)C1 (stereo unspecified),nt,nt,6,-4,-2,68*
SMILES,Casp6 inh,CFTR F508del cor,PglD DTNB,ALR H2O2 inh,NSD2 inh,Env fusion inh
COc1cccc(/C=C2\SC(=S)N(NS(=O)(=O)c3ccc(C)cc3)C2=O)c1OC,3,-2,nt,91*,17,-2
O=C(NCCO)Nc1ccc2nsnc2c1,0,-5,nt,-29,1,1
COc1cc(-c2ccccc2)[nH]c(=S)n1,0,-2,4,-3,nt,-7
CCn1nc(C)c(CNC(=O)Nc2ccccc2C(=O)OC)c1C,2,-3,3,96*,-2,7
Cc1ccc(S(=O)(=O)Nc2ccc3c(c2)CC(=O)N([C@H](C)CO)C[C@H](C)[C@H](CN(C)S(=O)(=O)c2ccc(F)cc2)O3)cc1,nt,-2,1,nt,nt,110*[16.7 µM]
C[C@H]1CN([C@@H](C)CO)S(=O)(=O)c2ccc(C#Cc3ccc(F)cc3)cc2O[C@@H]1CN(C)C(=O)c1ccccn1,-4,1,-1,nt,nt,9[16.7 µM]
CC(OC(=O)CCCC(=O)Nc1ccc(F)cc1)C(=O)c1ccccc1 (stereo unspecified),2,9.4*,8,-7,-5,3
COC(=O)Nc1ccc(SCC(=O)c2cccc([N+](=O)[O-])c2)cc1,3,-1,-1,99*,4,0
C#CCOC(=O)c1ccccc1C(=O)n1nnc2ccccc21,nt,nt,-3,97*,4,33
COc1cccc(-c2ccc3c(c2)[C@H]2[C@H](CCN2C(=O)c2ccc(F)cc2)[C@@H](CO)N3C)c1,nt,-2,2,nt,nt,nt
CC(C)NC(=O)CSc1nc(Cc2ccccc2)nc2ccccc12,0,1,-1,nt,-5,9
COc1ccc(C(=O)C2CCN(C(=O)c3ccc(F)cc3)CC2)cc1,-2,-1,-2,nt,1,10
Oc1ccccc1CNc1cnc2ccccc2c1,2,0,5,86*,nt,nt
Cc1ccc2nc(N3C(=O)CNC3=S)sc2c1,-5,3,1,93*,0,3
COc1ccc(-c2cc(C)no2)cc1S(=O)(=O)N1CCN(c2cccc(C)c2)C(C)C1 (stereo unspecified),-3,-3,4,-6,-2,35
COc1cc(/C=N/NC(=O)c2ccc(NS(=O)(=O)c3cccs3)cc2)cc(OC)c1O,8,-2,-4,98*,2,nt
COc1cc(/C=C/C(=O)OC[C@H]2O[C@H](OC3(CO)OC(CO)C(O)C3O)[C@H](O)[C@@H](O)[C@@H]2O)ccc1O (stereo partly specified),1,0,3,?,nt,-21
C[C@H](NC(=O)[C@@H]1[C@@H](CO)[C@@H]2Cn3c(cccc3=O)[C@H]1N2Cc1ccccc1)c1ccccc1,-8,-2,3,nt,nt,nt
C[C@@H]1CN([C@@H](C)CO)C(=O)c2cccc(NS(=O)(=O)c3cccs3)c2O[C@@H]1CN(C)Cc1ccc(C(F)(F)F)cc1,5,1,2,nt,nt,68*[16.7 µM]
COc1ccc2c3c(n(C)c2c1)[C@@H](CO)N(C)CC31CCN(S(=O)(=O)c2cccs2)CC1,nt,-1,nt,nt,nt,nt
